Screening data: PubChem, National Center for Advancing Translational Sciences (NCATS)
ALDH1A1 block: blocks purified human ALDH1A1 activity | P00352 | Purified ALDH1A1, NADH fluorescence, propionaldehyde substrate | Potency, µM (titrated, usually from 75.3 µM), inactives show top-dose activity, negative = inhibition, usual class: inhibitors | 7.3% of 220,000 active | AID 1030;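 note: plate controls were no enzyme wells and a reference inhibitor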
Target sequence (P00352 whole entry, looked up): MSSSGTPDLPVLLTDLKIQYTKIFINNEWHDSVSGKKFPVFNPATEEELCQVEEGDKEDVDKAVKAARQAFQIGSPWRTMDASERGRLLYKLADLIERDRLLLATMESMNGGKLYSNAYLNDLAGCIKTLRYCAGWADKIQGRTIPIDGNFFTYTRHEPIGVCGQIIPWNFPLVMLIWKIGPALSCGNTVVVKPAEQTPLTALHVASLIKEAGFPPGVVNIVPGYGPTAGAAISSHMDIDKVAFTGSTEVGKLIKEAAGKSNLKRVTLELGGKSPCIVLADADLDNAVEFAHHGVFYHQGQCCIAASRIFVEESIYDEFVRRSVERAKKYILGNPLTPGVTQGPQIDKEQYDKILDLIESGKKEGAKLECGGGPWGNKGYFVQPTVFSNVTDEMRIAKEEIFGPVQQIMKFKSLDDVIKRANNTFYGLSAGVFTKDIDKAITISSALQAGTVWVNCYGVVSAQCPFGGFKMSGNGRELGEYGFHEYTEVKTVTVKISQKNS
LMNA splice mod: LMNA splicing modulation. 0.01% of 200,000 active. Potency, µM (doses to about 46.1 µM), for the others: at the top dose ratio change, negative = inhibition, actives largely listed as inhibitors. HeLa LMNA splicing GFP/RFP minigene ratio, 48 h. AID 1487; active = well fitted inhibition curve with a large enough effect in the signal ratio, with a control signal flat, not every such curve was filed as active; inconclusive = small, poorly fitted or top-dose-only effect, or effect the other way, or a change in a side signal; the % refers to the signal ratio
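Read-out is the ratio of GFP to DsRed2 object intensity, acquired by 488 nm laser-scanning cytometry on HeLa lamin A-EGFP minigene reporter cells. Compound incubation 48 hrs at 37 °C in Opti-MEM with 2% FBS; DMSO 0.5% final.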
Luc counter: Kinase-Glo luciferase inhibition (counter-screen); Kinase-Glo luciferase, ATP luminescence, 8 min; Q27757; AID 1379; 0.28% of 200,000 active; Potency, µM (top dose mostly 38.3 µM), without a hit: at the top dose activity change, negative = inhibition, hits mostly inhibitors; active = well fitted curve in the direction sought with a large enough effect; inconclusive = small, poorly fitted or top-dose-only effect, or another doubt; inactive = no such curve, though single readings can be large; an effect the other way counts as inactive or inconclusive; note: nearly all actives have a fitted effect of over 60% in size
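Compound is pinned into ATP-containing buffer (10 uM ATP, imidazole pH 7.2, 7 mM MgCl2). Kinase-Glo luciferase reagent is then added. Light output is recorded following an 8-min room-temperature incubation.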
HPGD inh: blocks human HPGD enzyme activity. P15428. Potency, µM, inactives show at the top dose activity change, negative = inhibition, most hits filed as inhibitors. purified HPGD, NADH fluorescence kinetic, PGE2 substrate. 4.3% of 150,000 active
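NADH formation kinetics: reaction with 30 uM PGE2 and 1 mM NAD+ (final), 20 nM enzyme, Tris-HCl pH 8 with Tween 20, after 15 min compound preincubation at room temperature. Fluorescence change, last versus first of five reads.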
IMPase Li inh: membrane-permeable IMPase blocker, potentiated with lithium; Potency, µM (top dose mostly 59.4 µM), without a hit: at the highest dose activity, negative = IMPase inhibition, usual class: inhibitors; CHO-M1 cells, IP1 TR-FRET (IP-One), carbachol + lithium; 0.35% of 210,000 active; active = well fitted curve in the direction sought with a large enough effect; inconclusive = small, poorly fitted or top-dose-only effect, or another doubt; inactive = no such curve, though single readings can be large; an effect the other way counts as inactive or inconclusive;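 note: IP1 builds up when IMPase is blocked and the TR-FRET signal falls; plate controls were basal vehicle for no effect and high inhibitor control for full effect; nearly all actives have a fitted effect of over 50% in size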
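Readout is a homogeneous TR-FRET IP1 immunoassay (Ex 320, Em 665 and 620), where raised cytosolic IP1 lowers signal. Cells were CHO-M1 treated 30 min at 37C with test compounds plus a little lithium; AC50 values came from Hill-equation fitting.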
Active calls of the source: *; [ ] = dose if it differs, or a comment. Rows were chosen to be rich in hits. Some 9% of all compounds tested hit in one or more screens of this group. Unless noted, calls come from the whole dose curve; as a rule, active = well fitted inhibition curve with a large enough effect (not every such curve was filed as active); inconclusive = small, poorly fitted or top-dose-only effect, or another doubt; inactive = no such curve, though single readings can be large or run the other way. Unless noted, % is set by controls: 0 for no effect and ±100 for the full control effect; potency is the fitted concentration of half-maximal effect.

Results for Cc1cc(C)n(-c2ncccc2[N+](=O)[O-])n1 ?
ALDH1A1 block: 8%

How did CCOC(=O)C1CCCN(S(=O)(=O)c2ccc(S(N)(=O)=O)cc2)C1 (stereo not given) do in these assays?
ALDH1A1 block: inconclusive; LMNA splice mod: 9%[46 µM]; Luc counter: 9%; IMPase Li inh: -4%

What do the screens show for `CS(=O)(=O)N1CC(C(=O)NC2CC2)Oc2ccc(Cl)cc21` (stereo not given)?
ALDH1A1 block: 6%; LMNA splice mod: 7%; Luc counter: 1%; HPGD inh: -2%; IMPase Li inh: -4%[38.3 µM]

Results for COc1ccc(N2C(=O)CC(Sc3nnnn3-c3ccc(F)cc3)C2=O)cc1 (stereo not given) ?
ALDH1A1 block: 2.5µM*; LMNA splice mod: inconclusive; Luc counter: 1%; IMPase Li inh: 8%

How did O=C(c1cc2nc(C3CC3)cc(C(F)F)n2n1)N1CCOCC1 do in these assays?
ALDH1A1 block: inconclusive; LMNA splice mod: 5%; Luc counter: 1%; HPGD inh: 32µM*; IMPase Li inh: 22%[38.3 µM]

Results for O=C(CC(c1ccccc1)c1ccccc1)NCC1CCCO1 (stereo not given) ?
ALDH1A1 block: -3%; LMNA splice mod: 6%; Luc counter: -1%; HPGD inh: 7.9µM*; IMPase Li inh: 2%[38.3 µM]

What do the screens show for `CC(C)(C)c1[nH]nc2c1C(c1ccc(OC(=O)c3ccco3)cc1)C(C#N)=C(N)O2` (stereo not given)?
ALDH1A1 block: 4.5µM*; LMNA splice mod: 15%; Luc counter: -5%; HPGD inh: -17%; IMPase Li inh: 18%[38.3 µM]

Results for CCOC(=O)c1cnc(-n2nc(C)cc2C)nc1NC ?
ALDH1A1 block: inconclusive; LMNA splice mod: -1%; Luc counter: -14%; HPGD inh: inconclusive; IMPase Li inh: 10%[38.3 µM]

What do the screens show for `O=C(CS(=O)(=O)c1cccc2nsnc12)Nc1ccccc1`?
LMNA splice mod: -2%[46 µM]

Results for CCCN1Cc2cccc(C(=O)NC(CC(=O)OCC)c3ccc(OC(C)C)cc3)c2C1=O (stereo not given) ?
ALDH1A1 block: inconclusive; Luc counter: 4%; IMPase Li inh: 0%

Results for CC(C)Cc1nnc(NC(=O)Cc2cccs2)s1 ?
ALDH1A1 block: inconclusive; LMNA splice mod: inconclusive; Luc counter: -3%; IMPase Li inh: -8%

Results for Nn1cnnc1SCC(=O)Nc1ccc(C2CCCCC2)cc1 ?
ALDH1A1 block: 11µM*; LMNA splice mod: 5%; Luc counter: -7%; HPGD inh: -23%; IMPase Li inh: -6%[38.3 µM]

What do the screens show for `CS(=O)(=O)N1CC(C(=O)NC2CCCC2)Oc2ccc(Cl)cc21` (stereo not given)?
ALDH1A1 block: 10µM*; LMNA splice mod: -8%; Luc counter: 0%; HPGD inh: -8%; IMPase Li inh: -11%[38.3 µM]

How did O=C(O)CCN1C(=O)/C(=C\c2ccncc2)SC1=S do in these assays?
ALDH1A1 block: -13%; Luc counter: -1%; IMPase Li inh: 5%

What do the screens show for `O=C(COC(=O)c1cc(-c2ccccc2Cl)nc2ccccc12)Nc1ncc(C(F)(F)F)cc1Cl`?
ALDH1A1 block: 15%; LMNA splice mod: -9%; Luc counter: 0%; HPGD inh: -19%; IMPase Li inh: 10µM*

How did COc1ccc(OC)c(CNC(=O)c2coc(=O)c3ccccc23)c1 do in these assays?
ALDH1A1 block: 2%; LMNA splice mod: -20%[46 µM]; Luc counter: 5%; IMPase Li inh: -1%

What do the screens show for `Cc1ccc(F)cc1NC(=O)c1cnccn1`?
ALDH1A1 block: -1%; Luc counter: -2%; IMPase Li inh: -4%

How did Cc1ccc(SCCC(=O)N2CCC(C)CC2)cc1 do in these assays?
ALDH1A1 block: inconclusive; LMNA splice mod: inconclusive; Luc counter: -3%; HPGD inh: 7.9µM*; IMPase Li inh: 22%

What do the screens show for `Cc1ccc(C)n1-n1cnc2scc(-c3cccs3)c2c1=O`?
ALDH1A1 block: inconclusive; LMNA splice mod: -2%; Luc counter: 4%; HPGD inh: -5%; IMPase Li inh: 25%[38.3 µM]

What do the screens show for `O=C(OCC(=O)N1c2ccccc2Sc2ccccc21)C1CC(=O)N(Cc2ccco2)C1` (stereo not given)?
ALDH1A1 block: 35µM*; LMNA splice mod: -4%; Luc counter: -1%; HPGD inh: -12%; IMPase Li inh: -3%[38.3 µM]

What do the screens show for `CCOP(=O)(O)c1ccccc1OCCOCCOc1ccccc1P(=O)(O)OCC`?
ALDH1A1 block: 4µM*; LMNA splice mod: 8%; Luc counter: -2%; HPGD inh: 2%; IMPase Li inh: -8%[38.3 µM]

How did C=C(C)C(=O)/C=C/CCC/C=C/C(=O)OCC do in these assays?
ALDH1A1 block: 25µM*; Luc counter: -1%; HPGD inh: -6%; IMPase Li inh: 33%

How did Cc1ccc(NC(=O)CC(C)S(=O)(=O)c2ccc3c(c2)NC(=O)CO3)c(C)c1 (stereo not given) do in these assays?
LMNA splice mod: 7%[46 µM]

Results for NC1=NC(c2cn[nH]c2-c2ccc(F)cc2)n2c(nc3ccccc32)N1 (stereo not given) ?
ALDH1A1 block: 15%; Luc counter: -1%; IMPase Li inh: 11%

Results for Cc1c(N=Cc2nc3ccccc3n2C)c(=O)n(-c2ccccc2)n1C ?
ALDH1A1 block: 7%; LMNA splice mod: 7%; Luc counter: 11µM*; HPGD inh: -6%; IMPase Li inh: 11%[38.3 µM]

Results for CCOC(=O)C1(CCOc2ccccc2)CCN(Cc2ccc3nonc3c2)CC1 ?
ALDH1A1 block: 28µM*; Luc counter: 8%; IMPase Li inh: 23%

How did N#CC(Cc1ccc(O)c(O)c1)C(=O)N1CCc2ccccc21 (stereo not given) do in these assays?
ALDH1A1 block: 8.9µM*; LMNA splice mod: inconclusive; Luc counter: -3%; HPGD inh: 28µM*; IMPase Li inh: 38%

What do the screens show for `Brc1ccc(OCCCN2CCOCC2)cc1`?
ALDH1A1 block: -11%; LMNA splice mod: 7%; Luc counter: -3%; HPGD inh: 6%; IMPase Li inh: 11%[38.3 µM]

How did Cc1ccc(S(=O)(=O)N2CCC(NC(=O)c3ccccc3)CC2)cc1 do in these assays?
ALDH1A1 block: inconclusive; Luc counter: 0%; IMPase Li inh: 0%

What do the screens show for `O=C(Nc1cccnc1)c1sc2cccc(F)c2c1Cl`?
ALDH1A1 block: inconclusive; LMNA splice mod: inconclusive; Luc counter: 0%; IMPase Li inh: -2%

What do the screens show for `Cc1cc2nc(/N=C(\N)NC(=O)N3c4ccccc4Sc4ccccc43)nc(C)c2cc1C`?
ALDH1A1 block: 0%; LMNA splice mod: 4%; Luc counter: 4%; HPGD inh: -8%; IMPase Li inh: 6%

Results for Cc1ccc(CNC(=O)c2ccc(Br)o2)cc1 ?
ALDH1A1 block: 16µM*; LMNA splice mod: -4%; Luc counter: -6%; HPGD inh: 3.2µM*; IMPase Li inh: 40%[38.3 µM]

Results for Cc1ccc(-n2nnnc2Sc2ccc(S(=O)(=O)NCCN(C)C)cc2[N+](=O)[O-])cc1 ?
ALDH1A1 block: inconclusive; LMNA splice mod: inconclusive; Luc counter: -5%; HPGD inh: -22%; IMPase Li inh: 8%
